According to PubChem BioAssay (NCATS):
Records with an inconclusive call do not appear. Where a call stands in place of a potency, no number is given. The source made the active and inactive calls. Calls come from the whole dose curve; as a rule, active = well fitted inhibition curve with a large enough effect; inconclusive = small, poorly fitted or top-dose-only effect; inactive = no such curve, though single readings can be large or run the other way.

Test: P-glycoprotein substrates identified in KB-3-1 adenocarcinoma cell line, qHTS therapeutic library screen (AID 1346986); note: nearly all actives have a fitted effect of over 60% in size;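 note: potency is for cytotoxicity meaning loss of cell viability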
Settings: KB-3-1 parental cells viability, CellTiter-Glo, 72 h; series mostly up to 44.5 µM; activity change, negative = cytotoxicity: at the top concentration
Outline: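 KB-3-1 parental cells and P-gp-overexpressing KB-8-5-11 (colchicine omitted during assay) plated at 500 cells/well, dosed in dose-response, incubated 72 h at 37 degree C. CellTiter-Glo luminescence read; KB-8-5-11 also tested with tariquidar.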
Potency is the fitted concentration of half-maximal effect.

Q: Which “outcome” value does the source give for CCCCC(=O)O[C@]1(C(=O)CO)[C@@H](C)C[C@H]2[C@@H]3CCC4=CC(=O)C=C[C@]4(C)[C@@]3(F)[C@@H](O)C[C@@]21C here?
A: The value was “inactive”.

Q: With CC(=O)C1=C(O)C=C2Oc3c(C(C)=O)c(O)c(C)c(O)c3C2(C)C1=O (centres undefined) as the compound, how does the “outcome” value read?
A: Its value is “inactive”.

Q: With C=CC(=O)N1CCc2ccc(-n3c(=O)ccc4cnc5ccc(-c6cnn(C)c6)cc5c43)cc21 as the compound, how does the Potency read?
A: Its Potency is 3.99 µM (active).

Q: For CCNC(=O)Nc1ccc(-c2nc3c(c(N4CCOC[C@H]4C)n2)CCN(C2COC2)C3)cc1, which Potency is on record?
A: The Potency was 0.58 µM (active).

Q: Which “outcome” value does the source give for CC1(C)O[C@@H]2C[C@H]3[C@@H]4CCC5=CC(=O)C=C[C@]5(C)[C@@H]4[C@@H](O)C[C@]3(C)[C@]2(C(=O)CO)O1 here?
A: The value was “inactive”.

Q: Which “outcome” value does the source give for O=C(Nc1ccc(Oc2ccnc3[nH]ccc23)c(F)c1)c1cccn(-c2ccc(F)cc2)c1=O here?
A: The value was “inactive”.

Q: With C[C@@H]1[C@H](C)CC[C@]2(C(=O)O)CC[C@]3(C)C(=CC[C@@H]4[C@@]5(C)C[C@@H](O)[C@H](O)[C@@](C)(CO)[C@H]5CC[C@]43C)[C@@H]12 as the compound, how does the “outcome” value read?
A: Its value is “inactive”.

Q: Which Potency does the source give for CCCCCCCCCCCCc1ccc(S(=O)(=O)Nc2nncs2)cc1 here?
A: Its Potency is “inactive”.

Q: For CON=C(C(=O)N[C@@H]1C(=O)N2C(C(=O)O)=C(CSC(=O)c3ccco3)CS[C@H]12)c1csc(N)n1, which “outcome” value is on record?
A: The value was “inactive”.
